Here are results for 92 compounds from PubChem BioAssay AID1377 (University of Pittsburgh Molecular Library Screening Center, 2008).

Out of some 220,000 compounds screened, about 830 (0.38%) were called active.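 Rule for the calls: active = activation, scaled between plate controls, above about 75% (limit read from the data); inactive = activation under that limit.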 Shown is part of a subset that was picked to be rich in actives.

The nature of this assay: inhibitors of zVAD-triggered necroptosis, primary screen, L929 cells (AID 1377).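 Note: 0% = zVAD with DMSO and 100% = DMSO alone without zVAD.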 The settings on record: ATP luminescence, 24 h, at 10 µM, active compounds read high; with zVAD 60 µM unless noted.
In the case of `COC(=O)C1=C(C(=O)OC)[C@@H]2N(C)c3ccccc3[C@@]23C[C@@H](C(=O)OC)N(C(C)=O)C3=N1`, the viability rescue was 0.26% (inactive). In the case of `Cc1ccc(Nc2nnc(SCc3ccccc3)s2)cc1` it was 1.32% [with zVAD 20 µM] (inactive); in that of `Cc1ccccc1NC(=O)CSC1=NCCN1`, 101% [with zVAD 20 µM] (active). To `CCOC(=O)/C(C#N)=C/c1ccc(N2CCCCC2)cc1` belongs 68.5% (inactive); to `CCOC(=O)c1cc(Sc2ccccc2N)cc(C(=O)OCC)n1`, 0.51% (inactive). In the case of `CC1=NNC(=O)C1CC(=O)N/N=C/c1ccncc1` (configuration not stated) it was -0.36% (inactive); in that of `Cc1ccc(NC(=O)C/C(N)=N/O)cc1Cl`, 1.11% (inactive). Regarding `CCn1c(SCC(=O)Nc2nc3ccc(OC)cc3s2)nnc1-c1ccoc1C`, the viability rescue is 88.1% [with zVAD 20 µM] (active). As to `CN(C(=O)CCn1c(=S)oc2ccccc21)C1CCCCC1`, the viability rescue was 0.16% (inactive). In the case of `COc1ccc(Nc2ncc(F)c(N3CCOCC3)n2)cc1` it was 75.1% (active); in that of `Cc1cc(C)cc(NS(=O)(=O)c2ccc(F)cc2)c1`, 0.04% (inactive); in that of `Cc1cc(NC(=O)Nc2ccc(Cl)cc2)n(-c2ccccc2)n1`, 22.9% (inactive). To `COc1ccc(-c2nc3cnccn3c2NC(C)(C)CC(C)(C)C)cc1O` belongs 0.13% (inactive); to `COc1cc([C@H](Cc2ccccc2)NC(C)=O)oc(=O)c1`, -0.39% (inactive); to `COc1cccc(Nc2nc(N)c([N+](=O)[O-])c(NCc3ccco3)n2)c1`, -0.44% (inactive). In the case of `CC(=O)NC1C(Oc2ccc(C=O)cc2)OC(COC(C)=O)C(OC(C)=O)C1OC(C)=O` (configuration not stated) it was 1.66% (inactive); in that of `CN1CCN(C2=NCCO2)CC1`, 1% (inactive). Consider `Cc1ccc(NC(=O)NC(=O)N(C2CCCCC2)S(=O)(=O)c2ccccc2)cc1`, for which the viability rescue is 2.56% (inactive). In the case of `COc1ccc(C(=O)NNC(=O)c2cnccn2)cc1[N+](=O)[O-]` it was -0.17% (inactive). To `Cc1nccn1CC(=O)N/N=C/c1ccc(O)c(O)c1` belongs 0.09% [with zVAD 20 µM] (inactive); to `CCCCC(CCC(=O)Nc1ccc(C(=O)OCC)cc1)C(=O)O` (configuration not stated), 0.34% [with zVAD 20 µM] (inactive).

On to `O=C(/C=C/c1ccccc1[N+](=O)[O-])NCC1CCCO1` (configuration not stated), for which the viability rescue is 1.4% (inactive). To `Cc1cccc(C(=O)N2CCC(c3nc4ccccc4s3)CC2)c1` belongs 12.5% (inactive). On to `O=C(Nc1cccnc1)c1cc([N+](=O)[O-])ccc1Cl`, for which the viability rescue is 13.3% (inactive).

Consider `COCCNC(=O)c1ccccc1NS(=O)(=O)c1ccc(C)c([N+](=O)[O-])c1`, for which the viability rescue was 0.95% (inactive). To `CCc1ccc(C2C(C#N)=C(N)N(N3CCOCC3)C3=C2C(=O)CC(C)(C)C3)s1` (configuration not stated) belongs -0.95% (inactive); to `COc1c(N2CCN(C(=S)Nc3ccccc3F)C(C)C2)c(F)cc2c(=O)c(C(=O)O)cn(C3CC3)c12` (configuration not stated), -0.64% (inactive).

Turning to `Cc1cccc(CSc2nc3c(c(=O)n2C)SCC3)c1`, the viability rescue is -0.37% (inactive).

On to `Cc1ccc(NC(=O)c2ccc(Oc3ncccn3)cc2)cc1`, for which the viability rescue was 3.02% (inactive). As for `CCn1c(SCCC(C)C)nnc1-c1c[nH]c2ccccc12`, the viability rescue was 81.2% [with zVAD 20 µM] (active).

As for `CC(=O)c1cc(C#N)c(SCC(=O)Nc2nccs2)nc1C`, the viability rescue is 82.9% (active). To `O=C(Nc1nnc(C2CC2)s1)C1=NN(C2CCS(=O)(=O)C2)C(=O)CC1` (configuration not stated) belongs 1.75% (inactive). Regarding `Cc1noc(C)c1C(=O)OCC(=O)N1CCN(S(=O)(=O)c2ccc3ccccc3c2)CC1`, the viability rescue was 0.85% (inactive). Turning to `Cc1ccc(NC(=O)NC2CCCCC2)cc1S(=O)(=O)N1CCOCC1`, the viability rescue is 75.4% (active). As for `NC(=O)C[n+]1cccc(C(N)=O)c1`, the viability rescue was 1.24% (inactive). In the case of `CC1CCCC(C)N1CCCNC(=O)c1cc2c(=O)n(C)c3ccccc3c2n1C` (configuration not stated) it was 80.8% [with zVAD 20 µM] (active); in that of `Cc1ccc(C(=O)Nc2ccccc2C(=O)NC2CCCCC2)cc1S(=O)(=O)N1CCOCC1`, -0.61% (inactive); in that of `C=CCO/N=C/C1=C(O)C(C(=O)OC)C(C)(C)CC1=O` (configuration not stated), 4.04% (inactive). In the case of `CCn1c(CN2C(=O)CSc3ccccc32)n[nH]c1=S` it was 0.15% (inactive); in that of `Cc1ccc(NC(=O)c2ccccn2)cc1S(=O)(=O)N1CCOCC1`, 1.5% (inactive); in that of `Cc1ccc(C)c(NC(=O)C2Cc3ccccc3CN2C(=O)OCc2ccccc2)c1` (configuration not stated), 0.1% [with zVAD 20 µM] (inactive). To `COC(=O)c1cccnc1NC(=S)NC(C)C` belongs -0.14% (inactive). With `CCN1CCCC1CNC(=O)c1cc2c(=O)n(C)c3ccccc3c2n1C` (configuration not stated), the viability rescue is 22.7% [with zVAD 20 µM] (inactive). To `CC(C)NC(=S)NN=C1CCCCCCCCCCC1` belongs 0.38% (inactive); to `Cc1ccc(C(=O)Cn2cccn2)cc1`, 1.57% (inactive). In the case of `CCOc1cc2[nH]c(=O)n(Cc3ccc(C(=O)NCCCN4CCCC4=O)cc3)c(=O)c2cc1OCC` it was 0.03% (inactive); in that of `C=CCNC(=O)CC12CC3CC(C1)CC(CC(=O)NCC=C)(C3)C2`, 0.48% (inactive); in that of `O=C(CSc1ccc([N+](=O)[O-])cn1)Nc1ccc(N2CCOCC2)c(Cl)c1`, 80.2% (active). In the case of `Cc1ccccc1NC(=O)NC1(C(=O)N2CCCC2)CCCCC1`, the viability rescue was 4.41% (inactive).

Regarding `COCC(=O)N=Nc1c(O)[nH]c2ccccc12`, the viability rescue was -0.49% [with zVAD 20 µM] (inactive). Regarding `CCCCn1c(=O)c(CCC(=O)OCC(=O)Nc2ccc(C)c(Cl)c2)nc2ccccc21`, the viability rescue was 0.2% [with zVAD 20 µM] (inactive). To `Cc1ccc(NC(=O)Cn2cccc2C2=NC(c3ccccc3)CO2)c(C)c1` (configuration not stated) belongs -0.00089% (inactive); to `NC(=O)C1(N2CCCCC2)CCN(C2CC(=O)N(Cc3ccc(N4CCCC4=O)cc3)C2=O)CC1` (configuration not stated), 0.13% (inactive). In the case of `COc1cc(N=Cc2c(O)[nH]c3ccccc23)cc(OC)c1OC` it was 78.4% [with zVAD 20 µM] (active); in that of `CCOC(=O)C1(Cc2ccc(Cl)cc2)CCN(C(=O)C2=NNC(=O)CC2)CC1`, -0.11% (inactive); in that of `CCC1CCCCN1CCCNC(=O)c1cc2c(Cl)nc3ccccc3c2s1` (configuration not stated), 18% (inactive).

In the case of `Cc1[nH]c(=O)c(C(=O)/C=C/c2ccccc2)c2c1CCCC2`, the viability rescue is 79.8% [with zVAD 20 µM] (active). Turning to `COc1cc(OC)c(OC)cc1/C=N/Nc1ncnc2c1[nH]c1ccc(C)cc12`, the viability rescue is 78.9% (active).

As to `COc1ccc(Cl)cc1NC(=O)COC(=O)C(CC(C)C)N1C(=O)C2CC=CCC2C1=O` (configuration not stated), the viability rescue is 0.49% [with zVAD 20 µM] (inactive). In the case of `COCCN1C2=C(COC(C)(C)C2)C(=S)NC1c1ccccc1` (configuration not stated) it was 0.35% (inactive); in that of `O=C(c1ccncc1)c1ccc([N+](=O)[O-])cc1`, 1.69% (inactive). In the case of `Cn1c(C(=O)NCCCN2CCN(c3cccc(Cl)c3)CC2)cc2c(=O)n(C)c3ccccc3c21` it was 4.61% (inactive); in that of `O=C(c1ccco1)N1CCN(CCOc2ccccc2)CC1`, -0.6% (inactive); in that of `CC(=O)Nc1ccc(S(=O)(=O)NCC(=O)OCc2cc(=O)oc3ccc4ccccc4c23)cc1`, 0.62% (inactive). In the case of `Cc1ccc(CNC(=O)CCNS(=O)(=O)c2ccc(Br)s2)cc1` it was 3.55% (inactive); in that of `CCOc1ccc(C(=O)Nc2nccs2)cc1[N+](=O)[O-]`, 80.9% (active); in that of `Cc1ccc2cc(/C=N/Nc3ccc(C(=O)O)cc3)c(Cl)nc2c1`, 1.59% (inactive).

Take `Cc1[nH]c2ccccc2c1SCC(=O)Nc1nccs1`: the viability rescue was 1% (inactive). In the case of `COc1ccccc1-n1cnc2cc(C(=O)NCC3CCCO3)ccc21` (configuration not stated) it was 1.84% (inactive); in that of `Cc1nc(-c2ccccc2)sc1C(=O)/C=C/c1ccccc1`, 0.15% [with zVAD 20 µM] (inactive). As for `Cc1ccc2[nH]c3c(=O)n(Cc4ccccn4)cnc3c2c1`, the viability rescue was 0.13% [with zVAD 20 µM] (inactive). Consider `Cn1c2ccc(F)cc2c2nnc(NN)nc21`, for which the viability rescue was 1.53% (inactive).

With `CC(=O)Nc1cccc(C(=O)Nc2nc(C)cs2)c1`, the viability rescue is -1.49% (inactive). In the case of `Cc1nnc(OCC(=O)NCCC2=CCCCC2)c2ccccc12` it was 0.41% (inactive); in that of `O=S(=O)(NC1CC1)c1ccc2c3c(cccc13)CC2`, 2.42% (inactive); in that of `COc1ccccc1OCc1ccc(C(=O)N2CCN(C)CC2)o1`, 0.99% (inactive). `COC(=O)c1[nH]c2ccccc2c1NS(=O)(=O)c1ccc(OC)cc1OC`: the viability rescue was -0.08% (inactive). In the case of `O=C(NC(=S)Nc1ccc2oc(=O)ccc2c1)c1ccc(-c2cccc(Cl)c2Cl)o1`, the viability rescue was 0.38% (inactive).

Consider `CC(C)NC(=O)/C(C#N)=C\c1ccc(N(C)C)c(Br)c1`, for which the viability rescue is 0.11% (inactive). Regarding `COc1ccc(Nc2nc(-c3ccccc3)cs2)cc1`, the viability rescue is 0.79% (inactive).

Take `CNC(=S)N/N=C/c1cn(Cc2ccc(C)cc2)c2ccccc12`: the viability rescue was 0.34% (inactive). Consider `CC(=O)c1ccc(S(=O)(=O)N2CCN(C(=O)/C=C/c3ccc4ccccc4n3)CC2)cc1`, for which the viability rescue is 75.2% (active).

Turning to `Cc1ccccc1C(=O)N1CCC(C(=O)Nc2ccc(S(=O)(=O)N(C)C(C)C)cc2)CC1`, the viability rescue was -0.58% (inactive). Regarding `COc1ccc(C(CCN(Cc2ccc(OC)c(OC)c2)C(=O)CCl)c2ccccc2)cc1` (configuration not stated), the viability rescue was 36.4% [with zVAD 20 µM] (inactive). In the case of `CC(=O)Oc1ccc(C(=O)Nc2nccs2)cc1` it was 101% [with zVAD 20 µM] (active); in that of `COc1ccc2nc(Nc3nc4ccc(NC(C)=O)cc4s3)sc2c1`, 0.58% (inactive).

As to `Oc1ccc(/C=N/Nc2ccc(C(F)(F)F)cn2)cc1O`, the viability rescue is 78.6% (active).

Take `COc1ccc(Nc2nc(NCc3ccco3)nc(N/N=C/c3ccccc3Cl)n2)cc1`: the viability rescue was 0.33% (inactive). `Cc1ccc(S(=O)(=O)N(C)CC(=O)OCC(=O)Nc2ccccc2)cc1`: the viability rescue is 0.76% (inactive). In the case of `COc1ccccc1/C=C/CN1CCC(CO)(Cc2ccccc2)CC1` it was 0.85% (inactive).

On to `CCOC(=O)C1(CCOc2ccccc2)CCN(C(=O)c2cncs2)CC1`, for which the viability rescue was -0.01% (inactive). To `C/C(Cc1ccccc1)=N\NC(=O)CNC(=O)c1ccc2c(c1)OCCO2` belongs 0.03% (inactive).
